# Results from PubChem BioAssay AID623870 (Broad Institute, 2012).
# Out of some 390,000 compounds screened, about 2,600 (0.67%) were called active. The list comes from a sample in which actives are over-represented; it also holds similar structures and randomly drawn compounds. A number with no mark means an inactive call.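 How the source made its calls: active means mean inhibition of replicates at least 50% and at least half of replicates each reaching 50%; inconclusive means half or more replicates reach 50% but mean below 50%; inactive means the rest.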
# Molecular target: Transforming acidic coiled-coil-containing protein 3 (Homo sapiens) (UniProt Q9Y6A5)
# Test: disruptors of ARNT/TACC3 protein interaction, primary screen, biochemical, AlphaScreen, single concentration (AID 623870);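 further: 0% = complete ARNT plus TACC3 wells and 100% = ARNT alone without TACC3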
# Settings: AlphaScreen His-ARNT PAS-B/GST-TACC3 binding, luminescence; at 9.99 µM; hits give high values; TACC3 fragment carries E629A point mutation
row,Compound,inhibition
1,CCCC(NC(=O)c1ccco1)c1nc2ccccc2[nH]1 (configuration not stated),-4.8%
2,O=C(O)c1ccc(/C=N/Nc2nc(N3CCCCC3)nc(N3CCCCC3)n2)cc1,45% (active)
3,C[C@H](CO)N1C[C@H](C)[C@H](CN(C)CC2CC2)OCCCC[C@H](C)Oc2ccc(NS(=O)(=O)c3cccs3)cc2C1=O,-8.86%
4,CCCNC(=O)C[C@H]1C[C@@H]2c3cc(NC(=O)C4CCOCC4)ccc3O[C@@H]2[C@@H](CO)O1,-13.8%
5,CC(C)(C)Nc1nc(-c2ccccn2)nc2ccccc12,93% (active)
6,COc1ccc(CN(C)C[C@H]2Oc3c(NC(=O)c4ccncc4)cccc3C(=O)N([C@H](C)CO)C[C@@H]2C)cc1,-4.67%
7,C[C@H](CO)N1C[C@H](C)[C@@H](CN(C)C(=O)C2CCC2)Oc2cc(C3=CCCCC3)ccc2S1(=O)=O,7.82%
8,CCOC(=O)C1=C(O)/C(=C/c2cc(C)n(-c3ccccc3)c2C)N=C1C,27.3% (active)
9,C[C@H](CO)N1C[C@H](C)[C@H](CN(C)Cc2ccncc2)Oc2ncc(C#CCC3CCCCC3)cc2C1=O,-1.21%
10,C[C@H]1CN([C@@H](C)CO)C(=O)c2cc(-c3ccccc3F)cnc2O[C@@H]1CN(C)C,6.21%
11,COCC#Cc1cnc2c(c1)C(=O)N([C@@H](C)CO)C[C@@H](C)[C@@H](CN(C)C(=O)Nc1ccc(OC)cc1)O2,4.88%
12,COCC(=O)Nc1ccc2c(c1)[C@@H]1C[C@H](CC(=O)NCc3ccc(Cl)cc3)O[C@H](CO)[C@@H]1O2,-8.13%
13,CCN(C[C@@H]1[C@H](c2ccccc2)[C@@H](CO)N1CC1CC1)C(=O)c1ccccn1,1.43%
14,C[C@H]1CN([C@@H](C)CO)C(=O)c2cc(NC(=O)NC3CCCCC3)ccc2O[C@@H]1CN(C)C(=O)Nc1cccc2ccccc12,0.153%
15,O=C(COc1cccnc1[N+](=O)[O-])Nc1ccc(Cl)cc1F,-2.26%
16,CO[C@@H]1CN(C)C(=O)c2cc(NC(=O)Nc3cc(F)ccc3F)ccc2OC[C@@H](C)N(C)C[C@H]1C,11.6%
17,Cc1cc(C(=O)OCC(=O)NCc2ccco2)c(C)n1-c1ccccc1,-8.94%
18,Cc1noc(C)c1NC(=O)Nc1ccc2c(c1)C(=O)N([C@@H](C)CO)C[C@H](C)[C@@H](CN(C)Cc1ccncc1)OCCCC[C@@H](C)O2,-0.402%
19,C[C@@H]1CN([C@H](C)CO)C(=O)c2cc(C#CCN(C)C)cnc2O[C@@H]1CN(C)C(=O)Cc1cccnc1,-0.97%
20,O=C(Cc1ccncc1)NCC[C@H]1CC[C@@H](NC(=O)Nc2ccc(Cl)cc2)[C@@H](CO)O1,13.7%
21,CCCNC(=O)N(C)C[C@H]1Oc2ncc(-c3cccc(C#N)c3)cc2C(=O)N([C@@H](C)CO)C[C@@H]1C,-5.02%
22,Cc1ccc(S(=O)(=O)Nc2ccc3c(c2)C(=O)N([C@H](C)CO)C[C@H](C)[C@H](CN(C)C(=O)Nc2ccc4c(c2)OCO4)OCCCC[C@@H](C)O3)cc1,-0.754%
23,CCOC(=O)N1CCN(C(=O)C2CCN(c3ncnc4c3sc3cccc(F)c34)CC2)CC1,-0.287%
24,O=C(NC[C@@H]1[C@@H](c2ccccc2)[C@@H](CO)N1Cc1ccccn1)C1CCC1,23.8% (active)

row,Compound,inhibition
1,C[C@@H]1CN([C@@H](C)CO)C(=O)c2cc(NC(=O)CCCN(C)C)ccc2O[C@@H](C)CCCCO[C@H]1CN(C)C(=O)Nc1cccc2ccccc12,39.5% (active)
2,CCCN(C)C[C@H]1Oc2ncc(-c3cccnc3)cc2C(=O)N([C@@H](C)CO)C[C@@H]1C,-0.744%
3,CC(C)NC(=O)Nc1cccc2c1O[C@H](CN(C)S(=O)(=O)c1ccccc1)[C@@H](C)CN([C@@H](C)CO)C2=O,-11.5%
4,Cc1ccc(-c2ccc(/C=C(\C#N)C(N)=S)o2)c([N+](=O)[O-])c1,1.03%
5,O=C(c1cccc(F)c1)N1CCN(c2ccc([N+](=O)[O-])c3cccnc23)CC1,-1.2%
6,CN1C(=O)c2cc(NS(=O)(=O)c3ccc(Cl)cc3)ccc2OC[C@H]2O[C@@H](CC(=O)O)CC[C@H]21,4.03%
7,C[C@H]1CN([C@@H](C)CO)C(=O)c2cc(/C=C/c3ccccc3)cnc2O[C@H]1CN(C)Cc1cccc(C(=O)O)c1,-2.95%
8,CO[C@@H]1CN(C)C(=O)c2cc(NS(=O)(=O)c3cn(C)cn3)ccc2OC[C@@H](C)NC[C@H]1C,1.1%
9,CN1c2ccc(-c3cccc(C#N)c3)cc2[C@H]2[C@H](CCN2S(=O)(=O)c2cccc(F)c2)[C@@H]1CO,-10.1%
10,C/C=C/c1ccc2c(c1)O[C@@H](CN(C)C(=O)Cc1ccccn1)[C@@H](C)CN([C@H](C)CO)S2(=O)=O,-2.68%
11,COCC#Cc1cnc2c(c1)C(=O)N([C@@H](C)CO)C[C@@H](C)[C@H](CN(C)C(=O)c1cnccn1)O2,4.05%
12,Cc1ccc(S(=O)(=O)n2oc(=O)c(C3CCCCC3)c2N)cc1,64.1% (active)
13,Oc1c(CN2CCCC2)cc(COCc2ccccc2)c2cccnc12,64.5% (active)
14,CCCn1nc(C(=O)OCc2nc(N)nc(Nc3ccccc3C)n2)c2ccccc2c1=O,10.3%
15,COc1ccc(CNC(=O)COc2cccnc2[N+](=O)[O-])cc1,-14.8%
16,CCN(CC)c1ccc(/C=N/NC(=O)CNC(=O)c2cccs2)cc1,-3.55%
17,C[C@H](CO)N1C[C@H](C)[C@@H](CN(C)Cc2ccc(Cl)c(Cl)c2)Oc2c(NC(=O)Nc3ccccc3)cccc2C1=O,6.91%
18,Cc1ccc(S(=O)(=O)N(C)C[C@@H]2OCCCC[C@@H](C)Oc3ccc(NC(=O)C4CCCCC4)cc3C(=O)N([C@H](C)CO)C[C@H]2C)cc1,-8.72%
19,C[C@@H]1CN([C@H](C)CO)C(=O)c2cc(NC(=O)Nc3ccccc3)ccc2O[C@@H](C)CCCCO[C@@H]1CN(C)S(=O)(=O)c1ccc(F)cc1,-3.52%
20,CCCN(C)C[C@@H]1OCCCC[C@@H](C)Oc2ccc(NS(=O)(=O)c3c(C)noc3C)cc2C(=O)N([C@H](C)CO)C[C@@H]1C,-10.1%
21,O=C(NNc1nc(N2CCCC2)nc(N2CCCC2)n1)c1ccccc1,-2.38%
22,C[C@H](CO)N1C[C@H](C)[C@@H](CN(C)CC2CCCCC2)Oc2ccc(NS(=O)(=O)c3cccs3)cc2CC1=O,8.01%
23,CNC(=O)C[C@H]1CC[C@H]2[C@H](COc3ccc(NC(=O)c4cc(C)on4)cc3C(=O)N2C)O1,8.66% (active)
